Experimental data published in PubChem BioAssay AID588683 (Broad Institute, 2011).
Results with a measured potency or affinity are listed apart. Active and inactive are the calls of the source. The rule behind the calls is not given here.

Target: Kelch-like ECH-associated protein 1 (Homo sapiens) + Nuclear factor erythroid 2-related factor 2 (Homo sapiens) (UniProt Q14145+Q16236)
Assay: disruptors of Keap1 binding to Nrf2 peptide – biochemical, fluorescence polarization, cherry-picked samples, dose response (AID 588683);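 note: Kelch domain of Keap1 binding a fluorescein-labelled 9mer Nrf2 peptide; more negative means stronger inhibition of peptide binding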

Sequence of Kelch-like ECH-associated protein 1 (Homo sapiens) + Nuclear factor erythroid 2-related factor 2 (Homo sapiens) (Q14145 whole entry, looked up, the tested form may be a part): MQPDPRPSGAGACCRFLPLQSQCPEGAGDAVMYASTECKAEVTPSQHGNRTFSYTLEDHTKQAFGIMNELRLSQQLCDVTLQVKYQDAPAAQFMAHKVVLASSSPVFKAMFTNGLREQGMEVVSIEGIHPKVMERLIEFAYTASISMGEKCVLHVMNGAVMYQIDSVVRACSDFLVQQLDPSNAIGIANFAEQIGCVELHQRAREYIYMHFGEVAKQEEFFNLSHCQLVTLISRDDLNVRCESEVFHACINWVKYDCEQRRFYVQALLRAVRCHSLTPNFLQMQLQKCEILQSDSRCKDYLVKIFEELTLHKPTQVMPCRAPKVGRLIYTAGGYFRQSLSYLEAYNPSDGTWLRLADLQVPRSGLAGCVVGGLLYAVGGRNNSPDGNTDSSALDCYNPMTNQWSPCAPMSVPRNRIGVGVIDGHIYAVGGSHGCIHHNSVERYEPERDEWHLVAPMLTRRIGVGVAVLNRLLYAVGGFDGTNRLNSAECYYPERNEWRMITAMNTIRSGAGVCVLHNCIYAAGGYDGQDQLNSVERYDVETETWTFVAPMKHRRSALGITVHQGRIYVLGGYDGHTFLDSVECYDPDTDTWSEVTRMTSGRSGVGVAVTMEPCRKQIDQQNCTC
Sequence of Kelch-like ECH-associated protein 1 (Homo sapiens) + Nuclear factor erythroid 2-related factor 2 (Homo sapiens) (Q16236 whole entry, looked up, the tested form may be a part): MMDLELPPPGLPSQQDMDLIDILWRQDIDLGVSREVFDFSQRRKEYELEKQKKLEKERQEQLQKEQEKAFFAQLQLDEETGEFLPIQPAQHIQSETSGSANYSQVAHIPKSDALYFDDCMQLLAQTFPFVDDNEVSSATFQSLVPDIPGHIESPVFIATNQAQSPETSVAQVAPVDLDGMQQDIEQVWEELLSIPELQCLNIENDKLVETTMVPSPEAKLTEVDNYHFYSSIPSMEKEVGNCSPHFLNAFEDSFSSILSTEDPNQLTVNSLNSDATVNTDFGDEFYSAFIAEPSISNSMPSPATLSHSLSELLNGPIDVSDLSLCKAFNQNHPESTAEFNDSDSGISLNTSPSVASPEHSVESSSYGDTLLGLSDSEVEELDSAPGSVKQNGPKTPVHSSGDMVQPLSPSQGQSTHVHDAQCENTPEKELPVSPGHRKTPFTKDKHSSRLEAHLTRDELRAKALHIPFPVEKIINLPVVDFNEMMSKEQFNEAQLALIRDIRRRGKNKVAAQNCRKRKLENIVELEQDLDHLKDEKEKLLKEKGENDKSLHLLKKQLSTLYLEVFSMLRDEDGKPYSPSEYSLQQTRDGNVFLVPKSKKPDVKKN

Compound | outcome
Cc1cc(C)c2c(SC(C)C)nc(N)nc2n1 | inactive
O=C1/C(=C/C=C/c2ccco2)SC(=S)N1NS(=O)(=O)c1ccccc1 | inactive
CC1(C)CC(=O)C2=C(C1)OC1=C(C2)C(=O)CC(C)(C)C1 | inactive
O=C(NNC(=O)c1ccc(Br)o1)c1csc(N2CCOCC2)n1 | inactive
Cn1c(SCC(=O)c2cc(Cl)c(Cl)s2)nnc1-c1ccco1 | inactive
OC(CCN1CCC2(CC1)OCCO2)C(F)(F)F (stereo not given) | inactive
COc1cc(C#Cc2c(C=O)n(C)c3ccccc23)cc(OC)c1 | inactive
Oc1[nH]c2ccccc2c1N=Nc1ccccc1F | inactive
O=c1ccc2cc3c4c(c2o1)CCCN4CCC3 | inactive
COc1cccc(C2=CC(c3cccs3)n3nnnc3N2)c1 (stereo not given) | inactive
CN(CC(=O)Nc1cc(C(F)(F)F)ccc1-n1cncn1)Cc1ccccc1N1CCOCC1 | inactive
COc1ccc(Nc2nc3ccccc3nc2-n2nc(C)cc2C)cc1 | inactive
Cc1nnsc1C(=O)N1CCN(c2ccc(F)cc2)CC1 | inactive
Cc1ccc(NC(=S)NCc2ccc(F)cc2)c(C)c1 | inactive
CCc1cc(C(=O)c2ccc(OC)cc2)c(N)s1 | inactive
CCC(C)(C)n1nnnc1C(c1cc2ccc(OC)cc2[nH]c1=O)N1CCc2ccccc2C1 (stereo not given) | inactive
COc1cc(CO)ccc1Oc1nc2ccccc2n2cnnc12 | inactive
COc1ccccc1CNC(=O)c1ccccc1NS(C)(=O)=O | inactive
CC(C)(C)c1ccccc1NC(=O)NC1CCN(Cc2c(F)cccc2Cl)CC1 | inactive
Nc1c(Cl)ncnc1NCc1ccccc1 | inactive
